Assay outcomes deposited in PubChem by several laboratories.
MITF TRPM1 inh: inhibitors of MITF-dependent TRPM1 promoter reporter, primary screen, cell-based, SK-MEL-5, single point, luciferase; inhibition, % at 12.5 µM; SK-MEL-5 TRPM1 promoter luciferase, 24 h; AID 488899, 2010; 330,000 tested, 0.83% active;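 active means mean inhibition across replicates of 60% or more, whatever share of single replicates reaches that level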
TROY NFkB inh: inhibitors of TROY-driven NF-kB signaling, primary screen, Q293 LMP1-TROYcd cells, NF-kB luciferase, uHTS; Q293 LMP1-TROYcd NF-kB luciferase reporter, 4 h; inhibition, % at 10 µM; 360,000 tested, 0.98% active; AID 1347056, 2019;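 active means compounds whose plate-normalised and pattern-corrected inhibition of the luciferase reporter signal at the single screening dose is 50% or more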
Peg3 promoter: Peg3 promoter-driven luciferase inhibitors, primary screen, cell-based, HeLa, luciferase luminescence; HeLa PEG-Prom luciferase reporter, overnight; inhibition, % at 20 µM; 360,000 tested, 1.7% active; AID 588405, 2011;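 active means inhibition of at least 50% at 20 µM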
LMP1 NFkB inh: EBV LMP1-driven NF-kappaB luciferase reporter inhibitors, primary screen, cell-based, luminescence, single point | LMP1-induced NF-kappaB luciferase reporter cells | inhibition, % at 12.5 µM | 350,000 tested, 0.69% active | AID 504558, 2011; in the data active means inhibition above about 41%
TWEAK-Fn14 inh: inhibitors of TWEAK-Fn14 signaling, primary screen, luciferase reporter cells, uHTS. AID 1159606, 2016. inhibition, % at 10 µM. 360,000 tested, 2% active. TWEAK-stimulated Fn14 reporter cells, luciferase luminescence, 8 h; in the data active means inhibition above about 50%
Shn3 inh set2: reduction of Shn3 3'UTR firefly luciferase signal, primary screen, Schnurri-3 inhibitor project, cell-based, Clone20 osteoblasts, set 2 | Clone20 osteoblast Shn3 3'UTR firefly luciferase, 24 h | inhibition, % at 12.5 µM | 360,000 tested, 0.52% active | AID 588674, 2011;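 active means mean inhibition of at least 75% with every replicate also reaching 75%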
A number is an active result; 0 = inactive; - = no result shown. Compounds with a hit are over-represented: about 4.1% of the library has one in this group of screens.

SMILES	MITF TRPM1 inh	TROY NFkB inh	Peg3 promoter	LMP1 NFkB inh	TWEAK-Fn14 inh	Shn3 inh set2
CC(C)c1cc(C(=O)NNC(=S)NC2CCCCC2)cs1	0	0	0	0	50	0
CCCCn1c(N)c(N(CCOC)C(=O)C2CC(=O)N(Cc3ccco3)C2)c(=O)[nH]c1=O (centres undefined)	0	0	0	0	0	0
COc1ccc(/C=N/NS(=O)(=O)c2ccc(C)cc2)cc1OC(=O)c1ccccc1	0	0	0	0	0	0
O=C(Nc1ccc(N2CCN(C(=O)c3cccs3)CC2)cc1)c1ccc([N+](=O)[O-])o1	98	0	107	0	0	0
CCCOC(=O)Cn1c(=O)c2cc3c(=O)n(CC(=O)OCCC)c(=O)c3cc2c1=O	0	62.5	0	0	0	0
COCCn1c(C)cc(C(=O)COC(=O)c2[nH]c(C)c(C(C)=O)c2C)c1C	0	0	0	0	0	0
CCC[C@H](CN[C@@H](CNC)[C@H](C)CC)NCCc1cc(C(F)(F)F)cc(C(F)(F)F)c1	103	0	99	0	0	0
COP(C)(=O)c1c(C)nn(-c2ccccc2)c1C (centres undefined)	0	-	0	0	69	0
COc1ccc(NC(=S)N(CCCN2CCCC2)Cc2cccn2Cc2ccc(Cl)cc2)cc1Cl	0	0	103	0	0	0
O=C(C1CCC(=O)N(C2CCCC2)C1)N1CCN(c2ccc(Cl)cc2)CC1 (centres undefined)	0	0	0	0	0	0
Clc1ccc(-c2nc3ccccn3c2CN2CCCCC2)cc1	0	55	0	0	83	0
COC(=O)[C@H](C)NC(=O)Nc1cccc(C)c1	0	0	0	49	0	0
Cc1c(Cl)ccc(S(=O)(=O)NCCCn2ccnc2)c1Cl	0	0	0	0	0	0
COc1ccc2cc3cc(C(=O)Nc4cc(OC)c(OC)c(OC)c4)oc3nc2c1	0	0	0	0	63	0
COCC(=O)N1CCC2CC1c1c(-c3ccc(C(F)(F)F)cc3)cccc12 (centres undefined)	0	0	0	0	0	0
CN(C(=O)COC(=O)c1nc(Cl)c(Cl)c(Cl)c1Cl)C1CCS(=O)(=O)C1 (centres undefined)	94	57	107	0	94	0
Cc1c(Cl)cccc1NC(=O)CC(Cc1ccccc1)C(=O)O (centres undefined)	0	0	0	44	0	0
Cc1oc2c(Cl)c(Cl)c(O)c(CN(C)C)c2c1C(=O)c1ccc(Cl)cc1	0	0	0	0	75	0
Cc1ccnc(NC(=O)c2ccc3c(c2)OCO3)c1	0	0	0	0	55	0
CC(C)(C)n1nnnc1C(c1cccc(C#N)c1)N1CCCc2ccccc21 (centres undefined)	0	0	0	0	50	0
O=C(/C=C1\NC2(CCCC2)Cc2ccccc21)C(=O)N/N=C/c1ccc(O)c(O)c1	0	0	57	0	0	0
Cc1cccc(-c2nc(CSc3nc4c(c(=O)[nH]3)CCC4)c(C)o2)c1	0	51	0	0	0	0
O=C(c1cccc(F)c1)N1CCN(c2cccc(Cl)c2)CC1	0	0	0	44.7	0	0
Cc1cccn2c(=O)c3cc(S(=O)(=O)c4ccccc4)c(=N)n(Cc4ccco4)c3nc12	0	0	0	0	0	0
O=C(CCN1C(=O)C2C3C=CC(C3)C2C1=O)N1CCN(c2ccccc2F)CC1 (centres undefined)	0	0	0	0	0	0
COc1cccc(CNc2ccc(S(=O)(=O)N3CCCC3)cn2)c1	0	0	0	0	0	0
Cc1cc(C(=O)COC(=O)c2ccc(O)cc2)c(C)n1CC(F)(F)F	-	0	0	0	0	0
O=C(CSc1cccc2cccnc12)N/N=C/c1ccc(O)cc1	0	0	0	0	0	-
Cc1ccc(C(C(=O)NC(C)(C)C)N(Cc2ccco2)C(=O)Cn2nnc(-c3cccs3)n2)cc1 (centres undefined)	0	0	0	0	0	0
CC(C)(C)[C@H](N)C(=O)N[C@H]1CCC2C3CC=C4C[C@@H](O)CC[C@]4(C)C3CC[C@@]21C (some centres undefined)	76	0	96	0	0	0
